Shown are actives, neighbours in structure and some others; about 3.9% of the full set was active somewhere.
TROY signal inh – inhibitors of TROY-dependent NF-kB signaling. AID 1347056. Q293 LMP1-TROYcd NF-kB luciferase reporter, 4 h. 360,000 tested, 0.98% active. inhibition, % at 10 µM;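 active = compounds whose plate-normalised and pattern-corrected inhibition of the luciferase reporter signal at the single screening dose is 50% or more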
TWEAK Fn14 block – inhibitors of TWEAK-Fn14 interaction signaling | TWEAK-stimulated Fn14 reporter cells, luciferase luminescence, 8 h | inhibition, % at 10 µM | 360,000 tested, 2% active | AID 1159606; in the data active = inhibition above about 50%
KKLEB tox – CF airway cell cytotoxicity counter-screen; KKLEB CF airway cells viability, ATPlite luminescence, overnight; hits give low values; cells stimulated with P. aeruginosa culture filtrate; activity change (cytotoxicity), % at 5 µM; 360,000 tested, 0.36% active;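 active = corrected activity change at or below -50% at 5 µM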
HIF-2a inh – HIF-2a inhibition; inhibition, % at 18.8 µM; AID 624352; 360,000 tested, 0.72% active; 786-0 RCC cells HIF-2a reporter, luciferase luminescence, overnight;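 active = inhibition of the luminescence signal of 40% or more relative to plate controls, in a single-dose primary screen at 18.75 µM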
CF NFkB inh – cystic fibrosis NF-kB activation inhibition. KKLEB NF-kB-GFP reporter, PAF-induced, GFP fluorescence overnight. inhibition, % at 5 µM. 360,000 tested, 0.86% active;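 active = at least 50% inhibition at 5 µM, scaled per plate between neutral and stimulator controls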;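 note: PAF is a Pseudomonas aeruginosa culture filtrate used as stimulus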
Peg3 promoter – reduces Peg3 promoter-driven luciferase expression in HeLa; HeLa PEG-Prom luciferase reporter, luminescence, overnight; inhibition, % at 20 µM; 360,000 tested, 1.7% active;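 active = inhibition of at least 50% at 20 µM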
A number is an active result; 0 = inactive; - = not tested or not shown.

SMILES | TROY signal inh | TWEAK Fn14 block | KKLEB tox | HIF-2a inh | CF NFkB inh | Peg3 promoter
CCOC(=O)c1c(C)[nH]c(C)c1C(=O)COC(=O)/C=C/c1ccco1 | 0 | 0 | 0 | 0 | 0 | 0
CCOC(=O)N1CCC(NC(=O)CCC(=O)N2CCOc3ccccc32)CC1 | - | 64.3 | 0 | 0 | 0 | 0
CN(CC(=O)NCCc1ccc(F)cc1)Cc1cccs1 | 0 | 0 | 0 | 0 | 0 | 0
Cc1cccc2sc(N(CCCN(C)C)C(=O)c3ccc(C(=O)c4ccccc4)cc3)nc12 | 0 | 0 | 0 | 0 | 0 | 86.2
Cn1c(N2CCN(c3ccccn3)CC2)nc2c1c(=O)n(Cc1ccc(Cl)cc1)c(=O)n2C | 54 | 52 | 0 | 0 | 0 | 0
COc1ccc(/C=C2\CCc3ccccc3C2=O)cc1OC | 0 | 0 | 0 | 0 | 0 | 0
O=c1c(C=NCCCO)c(-c2ccccc2)[nH]n1-c1nc2ccccc2s1 | 0 | 77 | 0 | 0 | 0 | 0
CN(C(=O)CSc1nc(-c2ccccc2)cn1N)C(c1ccccc1)c1ccccc1 | 0 | 0 | 0 | 0 | 0 | 0
Cc1ccc(Cn2ncc3c(N4CCN(c5ccc(C)cc5)CC4)ncnc32)cc1 | 0 | 60.7 | 0 | 0 | 0 | 0
Cc1ccc(-n2c(Cl)c(Cl)nc(Cl)c2=O)cc1 | 63 | 102 | -94 | 94 | 88 | 103
Cc1c(/C(O)=C2/C(=O)C(=O)N(Cc3cccnc3)C2c2cccs2)cnn1-c1ccccc1 (configuration not stated) | 85 | 83 | 0 | 0 | 0 | 0
Cc1ccccc1-c1nc(CN2CCC(C(=O)NCc3cccs3)CC2)c(C)o1 | 0 | 0 | 0 | 0 | 0 | 0
O=C(/C=C/c1ccccc1)Nc1ncn[nH]1 | 0 | 70 | 0 | 0 | 0 | 0
CC(C)CC(=O)NCCNC(=O)c1cc(OCC(F)(F)F)ccc1OCC(F)(F)F | - | 76 | 0 | 0 | 0 | 0
CC(C)c1ccc(-c2nnn(CCC(=O)O)n2)cc1 | 0 | 87 | 0 | 89 | 0 | 0
COCCCn1c(SCC(=O)Nc2ccc(C)cc2)nc2ccccc2c1=O | 0 | 0 | 0 | 0 | 0 | 0
c1ccc(-c2nc(-c3cccs3)[nH]c2-c2ccccc2)cc1 | 0 | 52 | 0 | 0 | 0 | 0
Cn1c(=O)c(=O)n(C)c2cc(N3CCCC3)c(NS(=O)(=O)c3ccc(F)cc3)cc21 | 0 | 0 | 0 | 0 | 0 | 0
O=CN1CCN(c2ncnc3c2nnn3Cc2c(F)cccc2Cl)CC1 | 0 | 0 | 0 | 0 | 0 | 0
CN(C)CCCN(C(=O)/C=C/c1cccs1)c1nc2c(F)cccc2s1 | 0 | 0 | 0 | 0 | 0 | 105.5
COc1ccc(/C=N/NC(=O)c2cccnc2)cc1COc1ccc([N+](=O)[O-])c(C)c1 | 55 | 0 | 0 | 0 | 0 | 0
Nc1ccccc1S(=O)(=O)NC1=NCCCCC1 | 0 | 104 | 0 | 0 | 0 | 0
Cc1n[nH]c(=O)c2c(NC(=O)CSc3nc4ccccc4c(=O)n3-c3ccc(OC(F)F)cc3)oc(C)c12 | 0 | 0 | 0 | 0 | 0 | 0
COc1cccc(CC(=O)NCC2COc3ccccc3O2)c1OC (configuration not stated) | 0 | 0 | 0 | 0 | 0 | 0
CC(=O)N1CCc2c(sc(NC(=O)c3ccc([N+](=O)[O-])o3)c2C#N)C1 | 0 | 0 | -64 | 0 | 98 | 109
O=S(=O)(c1ccccc1)c1nc(NCc2ccccc2)sc1Cl | 0 | 0 | 0 | 0 | 0 | 0
CCCC(=O)NC(c1ccco1)c1cc([N+](=O)[O-])c2cccnc2c1O (configuration not stated) | 0 | 0 | 0 | 0 | 57.2 | 0
CCc1nnc(SCC(=O)NC2CCCC2)nc1CC | 0 | 0 | 0 | 0 | 0 | 0
